Measured values: PubChem BioAssay AID1159580 (chemical genetic matrix, 2015)
“And” between values parts separate entries of the source, which are not always exact repeats. Identical values can stand only once. The whole screen tested about 5,500 compounds, of which about 2,000 (36%) were called active. Inconclusive results (about 18%) are left out. No stated cut-off is given here; in the data, active means normalized growth mostly below about 0.91 (no sharp cut-off); inconclusive means no clear call, values can overlap the other calls; inactive means mostly above about 0.92. Some of the results follow.

Test: chemical genetic growth profiling, strain panel (AID 1159580);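 further: tested at 20 µM; growth read once vehicle control cultures reached saturation at 30 °C; 1 = growth at the plate median or of vehicle wells; lower values mean less growth of the strain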
Conditions: S. cerevisiae deletion strains, growth OD

Measured: normalized growth

CC(=O)OC(C)(C)[C@@H]1Cc2cc3ccc(=O)oc3cc2O1
inactive: locus YAL021C, strain ccr4, active compounds read low 1.01 | locus YAL026C, strain drs2, active compounds read low 0.984 | locus YAL030W, strain snc1, active compounds read low 0.963 | locus YBL061C, strain skt5, active compounds read low 0.969 | locus YBR009C, strain hhf1, active compounds read low 0.909 | locus YBR021W, strain FUR4, active compounds read low 0.99 | locus YBR023C, strain chs3, active compounds read low 0.972 | locus YBR171W, strain sec66, active compounds read low 0.968 | locus YBR229C, strain ROT2, active compounds read low 1 | locus YBR231C, strain swc5, active compounds read low 0.968 | locus YBR279W, strain paf1, active compounds read low 0.975 | locus YCL011C, strain gbp2, active compounds read low 0.954 | locus YCL016C, strain dcc1, active compounds read low 0.977 | locus YCL029C, strain bik1, active compounds read low 1.01 | locus YCL061C, strain MRC1, active compounds read low 0.978 | locus YCL069W, strain vba3, active compounds read low 0.963 | locus YCR088W, strain abp1, active compounds read low 0.982 | locus YDL005C, strain med2, active compounds read low 0.977 | locus YDL035C, strain GPR1, active compounds read low 1.01 | locus YDL040C, strain nat1, active compounds read low 0.968 | locus YDL074C, strain BRE1, active compounds read low 1.03 | locus YDL101C, strain DUN1, active compounds read low 0.999 | locus YDL185W, strain tfp1, active compounds read low 1 | locus YDL192W, strain arf1, active compounds read low 0.989 | locus YDR001C, strain nth1, active compounds read low 0.965 | locus YDR069C, strain doa4, active compounds read low 0.962 | locus YDR101C, strain arx1, active compounds read low 1.01 | locus YDR137W, strain rgp1, active compounds read low 0.992 | locus YDR150W, strain NUM1, active compounds read low 1.01 | locus YDR159W, strain sac3, active compounds read low 0.936 | locus YDR162C, strain NBP2, active compounds read low 1 | locus YDR195W, strain ref2 0.959 | locus YDR297W, strain sur2, active compounds read low 0.972 | locus YDR318W, strain mcm21, active compounds read low 0.991 | locus YDR334W, strain swr1, active compounds read low 0.972 | locus YDR335W, strain msn5, active compounds read low 0.992 | locus YDR388W, active compounds read low 1 | locus YDR392W, strain spt3, active compounds read low 0.789 | locus YDR502C, strain sam2, active compounds read low 1.01 | locus YEL003W, strain gim4, active compounds read low 0.968 | locus YEL037C, strain rad23, active compounds read low 0.965 | locus YEL061C, strain CIN8 (second series), active compounds read low 0.97 | locus YEL061C, strain CIN8, active compounds read low 1 | locus YER015W, strain faa2, active compounds read low 0.989 | locus YER016W, strain bim1, active compounds read low 0.982 | locus YER110C, active compounds read low 0.995 | locus YER111C, strain swi4, active compounds read low 0.974 | locus YER155C, strain BEM2 (second series), active compounds read low 0.94 | locus YER155C, strain BEM2, active compounds read low 0.999 | locus YER167W, strain BCK2, active compounds read low 0.998 | locus YFR010W, strain ubp6, active compounds read low 0.969 | locus YGL078C, strain dbp3, active compounds read low 1.02 | locus YGL086W, strain mad1, active compounds read low 1.01 | locus YGL167C, strain pmr1, active compounds read low 0.949 | locus YGL173C, strain kem1, active compounds read low 0.961 | locus YGL227W, strain vid30, active compounds read low 0.966 | locus YGL240W, strain doc1, active compounds read low 0.96 | locus YGL248W, strain PDE1, active compounds read low 0.997 | locus YGL253W, strain hxk2, active compounds read low 0.985 | locus YGR135W, strain pre9, active compounds read low 0.989 | locus YGR229C, strain SMI1, active compounds read low 1.04 | locus YGR252W, strain gcn5, active compounds read low 0.916 | locus YHR013C, strain ard1, active compounds read low 0.92 | locus YHR027C, strain rpn1, active compounds read low 0.984 | locus YHR030C, strain SLT2, active compounds read low 0.998 and 0.969 | locus YHR079C, strain IRE1 (second series), active compounds read low 1 | locus YHR079C, strain IRE1, active compounds read low 0.978 | locus YHR094C, strain hxt1, active compounds read low 1.01 | locus YHR129C, strain ARP1, active compounds read low 0.996 | locus YHR142W, strain chs7, active compounds read low 0.993 | locus YHR200W, strain rpn10, active compounds read low 0.989 | locus YIL066C, strain RNR3, active compounds read low 1.01 | locus YIL073C, strain SPO22, active compounds read low 1.04 | locus YIL125W, strain kgd1, active compounds read low 1.02 | locus YIR030C, strain dcg1, active compounds read low 0.997 | locus YJL092W, strain hpr5, active compounds read low 0.986 | locus YJL095W, strain BCK1 (second series), active compounds read low 0.983 | locus YJL095W, strain BCK1, active compounds read low 1.01 and 1.05 | locus YJL115W, strain asf1, active compounds read low 0.983 | locus YJL129C, strain trk1, active compounds read low 0.981 | locus YJL134W, strain LCB3, active compounds read low 1.01 | locus YJL154C, strain vps35, active compounds read low 0.966 | locus YJL164C, strain tpk1, active compounds read low 0.996 | locus YJL166W, strain qcr8, active compounds read low 0.979 | locus YJL168C, strain set2, active compounds read low 1 | locus YJL187C, strain SWE1 (second series), active compounds read low 1 | locus YJL187C, strain SWE1, active compounds read low 0.971 | locus YJR043C, strain POL32, active compounds read low 0.991
